Source: PubChem BioAssay (NCATS)
Where “and” joins values, the source holds several entries; their conditions need not be identical. Equal values may be shown once. Results filed as inconclusive are left out. Calls of active or inactive are those of the source. Calls come from the whole dose curve; as a rule, active = well fitted cell-killing curve with a large enough effect; inconclusive = small, poorly fitted or top-dose-only effect, or effect the other way; inactive = no such curve, though single readings can be large or run the other way.

Assay: Viability qHTS for spleen associated tyrosine kinase inhibitor (SYKi) drug resistant MV4-11 cells (AID 1963824); note: nearly all actives have a fitted effect of over 35% in size
Details: SYKi-resistant MV4-11 viability, CellTiter-Glo, 72 h; series mostly up to 45 µM; viability, % of control: at the top concentration
Procedure, shortened: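 SYK inhibitor-resistant MV4-11 AML cells, 500 per well, added to predispensed compounds and incubated 72 hr at 37 C, 5% CO2. Viability measured by CellTiter-Glo luminescence after 10 min at room temperature.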
Potency is the fitted concentration of half-maximal effect.

Structure (SMILES)	Potency	viability, % of control
CCOC(=O)Nc1ccc(NCc2ccc(F)cc2)cc1N	18.6 µM (active)	–
Cc1ccc(-c2nc3ccc(C)cn3c2CC(=O)N(C)C)cc1	–	97.6% (inactive)
COc1cc(CC(C)N)cc2c1OCO2 (centres undefined)	–	94.3% [at 91.9 µM] (inactive)
CCC1(CC)C(=O)NC(=O)NC1=O	–	69.7% (inactive)
CCCN1CCC[C@@H]2Cc3nc(N)ncc3C[C@H]21	–	71.2% (inactive)
O=C(CCCN1CCC2(CC1)C(=O)NCN2c1ccccc1)c1ccc(F)cc1	–	71.4% (inactive)
N#Cc1nn(-c2c(Cl)cc(C(F)(F)F)cc2Cl)c(N)c1S(=O)C(F)(F)F (centres undefined)	10.6 µM (active)	–
NCc1cccnc1	–	84% (inactive)
CCOC(=O)CC(SP(=S)(OC)OC)C(=O)OCC (centres undefined)	–	93.2% (inactive)
O=[N+]([O-])c1c2ccccc2cc2ccccc12	24.1 µM (active)	–
CC(C)[C@H]1C(=O)N[C@H](CO)Cc2c[nH]c3cccc(c23)N1C	0.288 µM (active)	–
Nc1ccc(Cl)cc1	–	102% [at 91.9 µM] (inactive)
CCC(CC)(CNC(=O)CCCO)c1cccc(OC)c1	–	64.5% (inactive)
COC[C@@H](NC(C)=O)C(=O)NCc1ccccc1	–	94.6% (inactive)
Cc1nnc2n1-c1sc(CCC(=O)N3CCOCC3)cc1C(c1ccccc1Cl)=NC2	–	99.1% (inactive)
COc1ccc(C(=O)N2CCCC2=O)cc1	inactive	–
COC(=O)[C@@]12OC[C@]34[C@H]([C@@H](O)[C@@H]1O)[C@@]1(C)CC(=O)C(O)=C(C)[C@@H]1C[C@H]3OC(=O)[C@H](OC(=O)/C=C(\C)C(C)C)[C@@H]24	0.0132 µM (active)	–
O=c1cccc2n1CC1CNC[C@H]2C1	–	98.8% (inactive)
COc1cc(C(=O)N2CC[C@@H](O)[C@@H](N)C2)cc2nc(-c3cc4ccccc4n3CC3CC3)n(C)c12	9.34 µM (active)	–
COc1cc(CCN)cc(OC)c1OC	–	102% [at 91.9 µM] (inactive)

Structure (SMILES)	Potency	viability, % of control
COc1cc2c(cc1F)C(c1ccccc1Cl)=Nc1c(n[nH]c1C)N2	1.48 µM (active)	–
COc1ccc2c(c1OC)CN1CCc3cc4c(cc3C1C2)OCO4 (centres undefined)	4.11 µM (active)	–
C[N+]1(C)[C@@H]2CC[C@H]1CC(OC(=O)C(CO)c1ccccc1)C2 (some centres undefined)	–	75.7% (inactive)
CC[C@H](O)C(C[C@H](C)N(C)C)(c1ccccc1)c1ccccc1	–	101% [at 91.9 µM] (inactive)
CC(C)(C)C(O)C(Oc1ccc(Cl)cc1)n1cncn1 (centres undefined)	21.7 µM (active)	–
CCCCCC[C@H]1C(=O)O[C@H](C)[C@H](NC(=O)c2cccc(NC=O)c2O)C(=O)O[C@@H](C)[C@@H]1OC(=O)CC(C)C	0.105 µM (active)	–
C[C@]12CC[C@H]3[C@@H](CC[C@@]45O[C@H]4C(O)=C(C#N)C[C@]35C)[C@H]1CC[C@H]2O	11.9 µM (active)	–
O=C(O)C(=O)c1cn(Cc2ccccc2)c2ccc(-c3ccc(OC(F)(F)F)cc3)cc12	20.6 µM (active)	–
COc1cc(CC(C)N)c(OC)cc1Br (centres undefined)	11.3 µM (active)	–
C[C@]12CCC(=O)C=C1CC[C@@H]1[C@H]3CC[C@](C)(O)[C@@]3(C)CC[C@@H]12	21.9 µM (active)	–
CC(=O)OC1(c2ccccc2)CCN(CCc2ccccc2)CC1	44.1 µM (active)	–
O=[N+]([O-])c1cc([As](=O)(O)O)ccc1O	–	79.4% (inactive)
O=S(=O)(CC1CS1)c1ccc(Oc2ccccc2)cc1 (centres undefined)	10.5 µM (active)	–
CCCN1CCO[C@@H]2c3cc(O)ccc3OC[C@H]21	–	81.2% (inactive)
O=S(=O)(F)Cc1ccccc1	–	86.9% (inactive)
CCC(=O)O[C@@H]1C=C2CCC3C(CCC4(C)C3CC[C@@H]4OC(=O)CC)C2CC1 (some centres undefined)	–	90.3% (inactive)
CC(C)(O)C(=O)Nc1ccc([N+](=O)[O-])c(C(F)(F)F)c1	18.6 µM (active)	–
CN(C)c1cc2c(cc1Sc1nc3c(N)nccc3n1CCNCC(C)(C)C)OCO2	184 nM (active) and 235 nM (active)	–
C=CCN1C[C@H](C)N([C@H](c2ccc(C(=O)N(CC)CC)cc2)c2cccc(OC)c2)C[C@H]1C	–	93.3% [at 9.25 µM] (inactive)
